Pf growth 48h: inhibits P. falciparum growth in the first generation, 48 h. 5.9% of 310,000 active. AID 504832. P. falciparum luciferase growth in erythrocytes, 48 h. Potency, µM (series often up to 28.7 µM), without a hit: top-dose activity change, negative = inhibition, actives largely listed as inhibitors; further: on the % scale 0 is the no-effect control and ±100 the full control effect
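A one-generation exposure of luciferase-tagged malaria parasites in RPMI 1640/Albumax erythrocyte culture, 37 C and 5% CO2. Inhibition is inferred from decreased luminescence after adding detection reagent.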
VACV Venus inh: vaccinia inhibition (Venus reporter). AID 720580. 0.46% of 330,000 active. Vaccinia virus Venus reporter expression, fluorescence. Potency, µM (series often up to 36.5 µM), without a hit: at the highest dose activity change, negative = inhibition, actives largely listed as inhibitors; calls by dose curve; tested in A549 cells; further: on the % scale 0 is the no-effect control and ±100 the full control effect; nearly all actives have a fitted effect of over 30% in size
NS1 inh: inhibitors of influenza NS1 protein function; Potency, µM (highest dose often 46.1 µM), without a hit: at the top dose activity, positive = more growth; 0.4% of 270,000 active; calls by dose curve; further: actives are rising curves; nearly all actives have a fitted effect of over 50% in size
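In this qHTS, NS1 from influenza A is expressed in budding yeast, where it slows growth. Cells are switched from glucose to 2% galactose medium (pH 6.0, -URA), treated with compound, and growth recovery is read at OD600.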
VACV mCherry inh: inhibitors of vaccinia virus infection (mCherry reporter signal). AID 720579. Potency, µM (highest dose often 36.5 µM), for the others: at the highest dose activity change, negative = inhibition, actives largely listed as inhibitors. 0.63% of 310,000 active. Vaccinia virus mCherry reporter infection, fluorescence; calls by dose curve; tested in A549 cells; further: on the % scale 0 is the no-effect control and ±100 the full control effect; nearly all actives have a fitted effect of over 35% in size
HCV inhibitor: HCV inhibition | Huh7.5.1 HCVcc-Cre infection, luciferase reporter, 44 h | AID 651820 | 3.4% of 340,000 active | Potency, µM (top dose mostly 41.8 µM), for inactives: top-dose activity change, negative = inhibition, usual class: inhibitors; further: on the % scale 0 is the no-effect control and ±100 the full control effect
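Infectious HCV cell culture screen: compound-treated cells (1,000/well, pre-plated 4 h) are infected with HCVcc-Cre at roughly 0.5 moi and grown 44 h. Infection is quantified by luciferase signal after 15 min substrate incubation at room temperature.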
Pf growth 96h: P. falciparum growth inhibition at 96 hours; P. falciparum luciferase reporter growth, 96 h; Potency, µM (series often up to 28.7 µM), for inactives: top-dose activity change, negative = inhibition, actives largely listed as inhibitors; 6.9% of 320,000 active; further: on the % scale 0 is the no-effect control and ±100 the full control effect
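Two parasite generations (96 h, 37 C, 5% CO2) of compound exposure in infected erythrocytes (0.05% parasitemia, 2% hematocrit). Luciferase-reporter P. falciparum; decreased luminescence indicates inhibited growth, aimed at apicoplast-acting delayed death.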
* hit, by the source's call; i = inactive; ? = inconclusive; · = no result shown; [ ] = another dose, or the depositor's remark. A selection: hits, their analogues and other compounds. The true share with any hit is near 11%. Unless noted, the call rests on the fitted dose curve; in most records, active means well fitted inhibition curve with a large enough effect; inconclusive means small, poorly fitted or top-dose-only effect, or another doubt; inactive means no such curve, though single readings can be large or run the other way. Potency means the concentration at half of the fitted maximal effect.

SMILES	Pf growth 48h	VACV Venus inh	NS1 inh	VACV mCherry inh	HCV inhibitor	Pf growth 96h
c1ccc2c(c1)OCC(CNCC1COc3ccccc3O1)O2 (stereo not drawn)	5.5%	-5.7%	-32.1%	-10.6%	23.9%	0.208µM*
O=C(Oc1cccc2cccnc12)c1cccs1	?	-20.0%	-147.6%	·	?	?
O=C(Nc1ccncc1)c1c(F)c(F)c(F)c(F)c1F	10.4µM*	?	-13.3%	6.31µM*	-3.8%	-26.0%
CCCCCc1cc(=O)oc2c(C(CCN3CCCC(C)C3)c3ccc4c(c3)OCO4)c(OC)cc(OC)c12 (stereo not drawn)	7.38µM*	?	0.0%	-15.0%	?	4.15µM*
Fc1ccc(N=C2NN=C(c3cc(F)ccc3F)CS2)cc1	0.0%	?	-24.4%	?	?	?
CCOC(=O)C1=C(Cc2ccc(Cl)cc2)C(=O)c2ccccc2C1=O	?	i	-111.3%	304.7%	11.2µM*	·
O=C1C(Cl)=C(N2CCCCC2)C(=O)N1c1ccccc1Cl	-0.8%	·	-29.0%	·	-3.9%	-0.8%
COc1cc(O)oc1C=Nc1ccc(Oc2ccccc2)cc1	29.9%	-13.9%	-12.8%	-13.6%	-6.3%	-0.6%
Cc1sc(NC(=O)c2ccccc2)c(C(c2ccc(Cl)cc2)N2CCN(CCO)CC2)c1C (stereo not drawn)	8.28µM*	?	-11.9%	?	?	8.28µM*
CNC(=S)N(Cc1ccco1)Cc1cc2cc(OC)c(OC)cc2[nH]c1=O	?	-14.3%	0.3%	-4.5%	2.2%	-55.7%
Cc1ccc(/C=C2/SC(=S)N(CCC(=O)N3CCN(C)CC3)C2=O)cc1	?	-6.4%	-1.2%	-8.6%	?	11.7µM*
COc1ccc(NC(=S)NCCc2ccccc2)c(C)c1	?	3.6%	-4.1%	-3.7%	-6.5%	14.7µM*
O=C(c1ccc(S(=O)(=O)Cc2ccccc2F)c([N+](=O)[O-])c1)N1CCCC1	-15.9%	1.6%	·	-8.4%	3.7%	?
O=C(c1ccc(N2CCCCC2)c([N+](=O)[O-])c1)N1CCN(S(=O)(=O)c2ccccc2)CC1	11.7µM*	-3.0%	·	-17.2%	?	?
COc1ccccc1Nc1nc(N2CCOCC2)nc(N2CCOCC2)n1	?	-15.3%	2.1%	-24.4%	?	10.4µM*
COC(=O)CC1C(=O)NC2CCCCC2N1C(=O)CCl (stereo not drawn)	?	?	1.9%	?	?	?
CCOC(=O)C1=C(CSc2nc(C)ccc2C#N)OC(N)=C(C#N)C1c1cccc(OC)c1OC (stereo not drawn)	55.4%	-6.4%	-146.4%	·	-0.4%	6.57µM*
CCOC(=O)c1cnc(N2CCN(c3ccccc3)CC2)[nH]c1=O	-17.0%	9.5%	-2.4%	i	-10.6%	-23.7%
Cc1ccc2c(c1)/C(=C/c1ccco1)C(=O)N2	38.7%	-20.8%	·	-24.7%	11.2µM*	?
COC(=O)c1ccc(COC(=O)c2ccc(CS(=O)(=O)c3ccc(C)cc3)cc2)cc1	·	-8.4%	-7.2%	1.0%	4.2%	-12.6%
COc1cccc(-c2nnc(NC(=O)c3ccc(Cl)s3)o2)c1	?	-17.4%	-83.7%	-4.8%	?	11.7µM*
C[C@@H]1CN([C@@H](C)CO)C(=O)CCCn2nncc2CO[C@H]1CN(C)C(=O)Nc1ccnc(N2CCOCC2)c1	·	-3.9%	·	-11.0%	·	·
Cc1ccc(-c2nnc(NC(=O)c3ccc([N+](=O)[O-])o3)o2)c(C)c1	-4.3%	?	·	?	?	12.8%
COC(=O)[C@H](Cc1ccccc1)NC(=O)c1ccc2ccccc2n1	206.6%	-25.8%	-26.1%	-18.0%	14.1%	215.4%
CC(C)(C)c1ccc(-c2nnc(-c3ccccc3NC(=O)c3cccc(C(F)(F)F)c3)o2)cc1	·	-2.6%	·	-6.3%	·	·
SMILES	Pf growth 48h	VACV Venus inh	NS1 inh	VACV mCherry inh	HCV inhibitor	Pf growth 96h
Cc1cc(C(=O)NCC(c2ccco2)N2CCCC2)c2ccccc2n1 (stereo not drawn)	?	·	·	·	-0.5%	10.4µM*
c1ccc2c(c1)OCC(CNc1ncnc3sccc13)O2 (stereo not drawn)	-23.4%	-21.0%	-13.0%	?	1µM*	?
S=C(NCCC(c1ccccc1)c1ccccc1)Nc1ccccc1Cl	?	-12.8%	0.0%	·	-6.2%	4.65µM*
CC[n+]1c(C)sc2c3ccsc3ccc21	14.7µM*	0.0%	·	i	13.0%	32.7%
NC(=O)c1ccc(N2CCN(S(=O)(=O)c3ccccc3)CC2)c([N+](=O)[O-])c1	?	2.5%	·	0.0%	2.82µM*	34.6%
COc1ccccc1NC(=S)NCCC(c1ccccc1)c1ccccc1	-16.2%	-12.7%	-12.7%	-7.2%	10µM*	?
COc1ccc(NC(=S)NC2CC3CCC2C3)c(OC)c1 (stereo not drawn)	?	-23.4%	-9.0%	i	-6.9%	?
CCc1ccc(C(O)(CC)C(CN2CCOCC2)c2ccccc2)cc1 (stereo not drawn)	11.7µM*	1.2%	1.4%	-15.7%	-28.4%	0.0%
CCOc1nc(Nc2ccc(OC)c(Cl)c2)nc(OCC)n1	·	-12.4%	2.4%	-29.4%	?	13.1µM*
c1ccc(N2CC3CCc4ccccc4C3=N2)cc1 (stereo not drawn)	147.6%	-2.5%	0.6%	-17.3%	-1.1%	147.1%
Cc1ccc(OCC(=O)Nc2cccc(S(=O)(=O)N3CCCCCC3)c2)cc1C	?	-11.3%	·	i	?	?
Cc1cc(Cl)c(OCCOCCN2CCC(C)CC2)c(Br)c1	?	-14.4%	-5.0%	-24.9%	?	11.7µM*
CC(=O)c1c(C)[nH]c(C(=O)Nc2cccc(C#N)c2)c1C	?	-15.8%	6.0%	i	-19.5%	?
Cc1nn(CCC#N)c(NC(=O)c2ccc(Cl)cc2)c1P(=O)(Nc1ccc([N+](=O)[O-])cc1)N1CCOCC1 (stereo not drawn)	-13.4%	·	-5.3%	·	6.0%	·
Cc1cc(-c2ccco2)n(CC(=O)O)n1	24.8%	-9.1%	-3.4%	-17.4%	10.8%	6.57µM*
O=c1ccc(Oc2nc(N3CCCCC3)nc(N3CCCCC3)n2)n[nH]1	14.4%	·	-0.2%	·	?	3.7µM*
Cc1cccc(OC(C)C(=O)Nc2cc(S(=O)(=O)N3CCCCC3)ccc2C)c1 (stereo not drawn)	9.28µM*	-15.8%	·	-27.1%	?	?
COC(=O)[C@H](NC(=O)c1cc(-c2ccccc2)nc2ccccc12)c1ccccc1	·	-4.9%	-21.9%	-11.5%	35.5µM*	·
CCOC(=O)c1c(C)[nH]c(C)c1C(=O)CN1C(=O)NC(CC(C)C)C1=O (stereo not drawn)	9.28µM*	-16.3%	4.1%	-25.4%	-11.8%	25.7%

Bioassay records from PubChem BioAssay.
